± gives the standard deviation of the averaged measurements.
test system: HCI09 (cells of a triple-negative luminal androgen receptor type breast cancer xenograft); assay: cell viability (% of vehicle); higher = less cytotoxic; details: 10 µM; 72 h
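Note: PDX cells carrying CMV promoter-driven luciferase, viability read as total photon flux per second by IVIS imaging following D-luciferin, vehicle control 0.1% DMSO.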

Which cell viability does the source give for `C=CC[C@@H]1/C=C(\C)C[C@H](C)C[C@H](OC)[C@H]2O[C@@](O)(C(=O)C(=O)N3CCCC[C@H]3C(=O)O[C@H](/C(C)=C/[C@@H]3CC[C@@H](O)[C@H](OC)C3)[C@H](C)[C@@H](O)CC1=O)[C@H](C)C[C@@H]2OC` [Tacrolimus (FK506)] here?
The cell viability was 50.6 ± 16.

With `O=C1CCC(N2C(=O)c3ccccc3C2=O)C(=O)N1` (configuration not stated) [Thalidomide] as the molecule, how does the cell viability read?
Its cell viability is 101 ± 4.3.

`COc1cc2nc(N3CCN(C(=O)c4ccco4)CC3)nc(N)c2cc1OC.Cl` [Prazosin HCl] was tested. Which cell viability did it give?
The cell viability was 36.9 ± 1.6.

How did the cell viability turn out when `Oc1ccc(OC2CCCCO2)cc1` (configuration not stated) [Deoxyarbutin] was run?
The cell viability was 127 ± 11.

Which cell viability does the source give for `COc1ccccc1N1CCN(CCCNc2cc(=O)n(C)c(=O)n2C)CC1.Cl` [Urapidil HCl] here?
The cell viability was 89.54 ± 0.6.

With `O=C(O)CCC(=O)O.O=C(OC1CN2CCC1CC2)N1CCc2ccccc2C1c1ccccc1` (configuration not stated) [Solifenacin succinate] as the molecule, how does the cell viability read?
The cell viability was 91.8 ± 7.

How did the cell viability turn out when `COc1ccc(O)cc1` [Mequinol] was run?
The cell viability was 101 ± 13.

For `CCC(CO)NCCNC(CC)CO.Cl.Cl` (configuration not stated) [Ethambutol HCl], which cell viability is on record?
Its cell viability is 102 ± 7.8.

For `CC(NC(=O)C(O)C(C)C)C(=O)NC1C(=O)N(C)CCc2ccccc21` (configuration not stated), which cell viability is on record?
The cell viability was 71.2 ± 7.3.

For `CC12CCC3c4ccc(OC(=O)c5ccccc5)cc4CCC3C1CCC2O` (configuration not stated) [Estradiol Benzoate], which cell viability is on record?
Its cell viability is 79.7 ± 1.4.

For `CC(CN1CC(=O)NC(=O)C1)N1CC(=O)NC(=O)C1.Cl` (configuration not stated) [Dexrazoxane HCl (ICRF-187, ADR-529)], which cell viability is on record?
Its cell viability is 107 ± 3.7.

How did the cell viability turn out when `CCC1OC(=O)C(C)C(OC2CC(C)(OC)C(O)C(C)O2)C(C)C(OC2OC(C)CC(N(C)C)C2O)C(C)(O)CC(C)C2NC(COCCOC)OC(C2C)C1(C)O` (configuration not stated) [Dirithromycin] was run?
Its cell viability is 89.5 ± 16.

Which cell viability does the source give for `Cc1nc2c([nH]1)CCN(C(=O)c1ccc(NC(=O)c3ccccc3-c3ccccc3)cc1)c1ccccc1-2.Cl` [Conivaptan HCl] here?
Its cell viability is 60.4 ± 7.1.

How did the cell viability turn out when `COc1nc(C)nc(Cl)c1NC1=NCCN1` [Moxonidine] was run?
Its cell viability is 103 ± 15.

`CC(=O)OCC(=O)NCCCOc1cccc(CN2CCCCC2)c1.Cl` [Roxatidine Acetate HCl] was tested. Which cell viability did it give?
The cell viability was 121 ± 11.

For `Clc1ccc2c(c1)C(N1CCNCC1)=Nc1ccccc1O2` [Amoxapine], which cell viability is on record?
The cell viability was 87.5 ± 8.7.

With `CCCNS(=O)(=O)Nc1ncnc(OCCOc2ncc(Br)cn2)c1-c1ccc(Br)cc1` [Macitentan] as the molecule, how does the cell viability read?
Its cell viability is 65 ± 16.

How did the cell viability turn out when `OCC(O)C(O)C(O)CO` (configuration not stated) [Xylitol] was run?
The cell viability was 101 ± 15.

How did the cell viability turn out when `CCCc1ncc(C[n+]2ccccc2C)c(N)n1.Cl.[Cl-]` [Amprolium HCl] was run?
The cell viability was 102 ± 4.4.

`Cc1c(O)c(=O)ccn1C` [Deferiprone] was tested. Which cell viability did it give?
Its cell viability is 83.6 ± 14.

Which cell viability does the source give for `NC(=O)N1c2ccccc2CC(=O)c2ccccc21` [Oxcarbazepine] here?
Its cell viability is 107 ± 16.

How did the cell viability turn out when `CCC(C)C(=O)OC1CCC=C2C=CC(C)C(CCC3CC(O)CC(=O)O3)C21` (configuration not stated) [Mevastatin] was run?
The cell viability was 87.8 ± 22.

With `CC(=O)OC1(C(C)=O)CCC2C3CC(C)C4=CC(=O)CCC4(C)C3CCC21C` (configuration not stated) [Medroxyprogesterone acetate] as the molecule, how does the cell viability read?
Its cell viability is 98.5 ± 53.

With `CNC(C)C1CCC(N)C(OC2C(N)CC(N)C(OC3OCC(C)(O)C(NC)C3O)C2O)O1.O=S(=O)(O)O` (configuration not stated) [Gentamycin Sulfate] as the molecule, how does the cell viability read?
The cell viability was 100 ± 26.

`COc1ccc(CC2c3cc(OC)c(OC)cc3CC[N+]2(C)CCC(=O)OCCCCCOC(=O)CC[N+]2(C)CCc3cc(OC)c(OC)cc3C2Cc2ccc(OC)c(OC)c2)cc1OC.O=S(=O)([O-])c1ccccc1.O=S(=O)([O-])c1ccccc1` (configuration not stated) [Cisatracurium Besylate] was tested. Which cell viability did it give?
Its cell viability is 102 ± 17.

Which cell viability does the source give for `NCCCCCC(=O)O` [(6-)ε-Aminocaproic acid] here?
Its cell viability is 90 ± 16.

For `CC12CCC3=C4CCC(=O)C=C4CCC3C1CCC2(O)CC#N` (configuration not stated) [Dienogest], which cell viability is on record?
The cell viability was 94.3 ± 2.7.

`COC(=O)Nc1nc2ccc(S(=O)c3ccccc3)cc2[nH]1` (configuration not stated) [Oxfendazole] was tested. Which cell viability did it give?
Its cell viability is 113 ± 1.8.

Which cell viability does the source give for `Cc1cn(C2CC(N=[N+]=[N-])C(CO)O2)c(=O)[nH]c1=O` (configuration not stated) [Zidovudine] here?
Its cell viability is 116 ± 1.2.

How did the cell viability turn out when `CCN(CCO)CCCC(C)Nc1ccnc2cc(Cl)ccc12.O=S(=O)(O)O` (configuration not stated) [Hydroxychloroquine Sulfate] was run?
Its cell viability is 72.2 ± 1.6.

With `CC1(C)SC2C(NC(=O)C(N)c3ccccc3)C(=O)N2C1C(=O)[O-].[Na+]` (configuration not stated) [Ampicillin] as the molecule, how does the cell viability read?
The cell viability was 104 ± 9.8.

Which cell viability does the source give for `CC(O)(P(=O)(O)O)P(=O)(O)O` [Etidronate] here?
Its cell viability is 94.9 ± 14.
